# High-throughput results as filed in PubChem.
# JMJD2A Tudor – qHTS Assay for Inhibitors of JMJD2A-Tudor Domain; AlphaScreen JMJD2A-Tudor / H3K4me3 peptide binding; Potency, µM (doses to about 114 µM), inactives show at the highest dose activity change, negative = inhibition, hits mostly inhibitors; 390,000 compounds, 4.4% hits; also: % is scaled to controls: 0 for no effect and ±100 for the full control effect; nearly all actives have a fitted effect of over 50% in size
# BAZ2B block – qHTS Assay for Inhibitors of BAZ2B | Potency, µM (series often up to 114 µM), for the others: at the top dose activity change, negative = inhibition, usual class: inhibitors | AlphaScreen BAZ2B-H3K14Ac peptide displacement | Bromodomain adjacent to zinc finger domain protein 2B (Homo sapiens), Q9UIF8 | 360,000 compounds, 4.4% hits | AID 504333, 2011; also: % is scaled to controls: 0 for no effect and ±100 for the full control effect; nearly all actives have a fitted effect of over 60% in size
#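 Compounds, titrated to a top concentration of 110 uM, were incubated 30 min at room temperature with preformed BAZ2B/acetyl-K14 H3 peptide complex (50 nM each). Proximity signal was measured by AlphaScreen after 20 min with beads.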
# HP1b chromo inh – HTS for Inhibitors of HP1-beta Chromodomain Interactions with Methylated Histone Tails | Chromobox protein homolog 1 (Homo sapiens), P83916 | AlphaScreen HP1-beta / biotin-H3K9me3 peptide binding | Potency, µM (highest dose often 114 µM), for inactives: top-dose activity change, negative = inhibition, usual class: inhibitors | 390,000 compounds, 0.56% hits | AID 540317, 2011; also: nearly all actives have a fitted effect of over 70% in size
#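 AlphaScreen: HP1-beta (50 nM) preformed 30 min with biotin-H3(1-18)K9me3 peptide (50 nM) in PBS pH 7.4, 0.01% Tween-20. Compound added for 30 min at RT, then streptavidin donor/nickel chelate acceptor beads (10 ug/mL) for 30 min.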
# L3MBTL1 block – qHTS Assay for the Inhibitors of L3MBTL1; Lethal(3)malignant brain tumor-like protein 1 (Homo sapiens), Q9Y468; Potency, µM (highest dose often 57.1 µM), inactives show top-dose activity, negative = inhibition, usual class: inhibitors; 230,000 compounds, 0.66% hits; AlphaScreen L3MBTL1–H3K9me1 peptide binding; also: % is scaled to controls: 0 for no effect and ±100 for the full control effect; nearly all actives have a fitted effect of over 60% in size
#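 Read-out is AlphaScreen signal from streptavidin donor and nickel chelate acceptor beads (10 ug/mL final each) bridging L3MBTL1 (50 nM) and biotinylated K9-monomethylated H3(1-15) peptide (75 nM), after 30 min compound exposure at room temperature.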
# G9a inh – qHTS Assay for Inhibitors of Histone Lysine Methyltransferase G9a; Potency, µM (doses to about 102 µM), without a hit: at the top dose activity, negative = inhibition, usual class: inhibitors; Histone-lysine N-methyltransferase EHMT2 (Homo sapiens), Q96KQ7; 350,000 compounds, 8.8% hits; G9a H3K9 monomethylation, AlphaScreen, 2 h; also: % is scaled to controls: 0 for no effect and ±100 for the full control effect; nearly all actives have a fitted effect of over 75% in size
#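 Compounds were preincubated with 20 nM G9a for 15 min, after which biotinylated H3K9 peptide (500 nM) and SAM (20 uM) started a 2 h room-temperature reaction. Monomethylated product was quantified by antibody-based AlphaScreen chemiluminescence.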
# Sfp inh – qHTS Assay for Inhibitors of Bacillus subtilis Sfp phosphopantetheinyl transferase (PPTase) | 310,000 compounds, 3.5% hits | 4'-phosphopantetheinyl transferase ffp (Bacillus subtilis), Q9F4F7 | Biochemical Sfp PPTase activity, qHTS | AID 1490, 2009 | Potency, µM, for inactives: largest response in the series, negative = inhibition, most hits filed as inhibitors;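 also: the enzyme is Sfp with the accession as filed and its product quenches rhodamine fluorescence; 0% = enzyme reaction without inhibitor and -100% = no enzyme wells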
#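 Step 1, compound plus 15 nM Sfp-PPTase, 15 min, room temperature. Step 2, add rhodamine-CoA (5 uM) and BHQ-2-YbbR (12.5 uM). Step 3, read 525/598 nm fluorescence at 0 and 30 min.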
# * hit, by the source's call; ? = inconclusive; nt = no result shown; [ ] = another dose, or the depositor's remark. Only some compounds are listed: those with a hit (about 12% of all), similar ones and a draw of the others. Calls follow the shape of the dose curve; as a rule, active = well fitted curve in the direction sought with a large enough effect; inconclusive = small, poorly fitted or top-dose-only effect, or another doubt; inactive = no such curve, though single readings can be large; an effect the other way counts as inactive or inconclusive. Potency is read from the fitted curve at half-maximal effect.
SMILES,JMJD2A Tudor,BAZ2B block,HP1b chromo inh,L3MBTL1 block,G9a inh,Sfp inh
CCOC(=O)c1c(-c2ccc(C)o2)csc1NC(=S)NC(=O)c1ccc(F)cc1,-23.9%,-30.5%,15.4%,-9.2%,-8.0%[59 µM],8.1%
CCOC(=O)c1cc(-c2ccc(F)cc2)n(CCC(=O)Nc2nc3cc(C)c(C)cc3s2)c1C,-5.8%,2.0%,42.2%,nt,-3.6%[59 µM],nt
Cc1cccc(C(=O)NCC(=O)NC(C)c2ccc(-n3ccnc3)cc2)c1 (centres undefined),-13.8%,-18.7%,21.0%,-2.8%,1.5%,nt
O=C(/C=C/c1ccco1)c1cccc([N+](=O)[O-])c1,35.5µM*,nt,?,nt,nt,nt
COc1ccc(N2CCN(CC(=O)Nc3c(C)cc(C)cc3C)CC2)cc1,-26.9%,-26.2%,5.3%,-1.6%,39.8µM*,12.5%
CCCC(CCC)C(=O)Nc1cccc(-c2nc3cccnc3s2)c1C,?,?,-21.8%,nt,?,nt
Cc1ccc(CN2CCN(C3CCN(C(=O)Nc4ccc(C)cc4Cl)CC3)C(=O)C2=O)cc1,-11.3%,-6.3%,21.5%,nt,2.0%[59 µM],nt
CC(C)(C)c1ccc(Cc2n[nH]c(=S)[nH]c2=O)cc1,-8.4%,1.8%,35.9%,nt,23.1%[2.33 µM],18.2%
CCCCc1nn2c(=O)cc(COC(=O)c3ccc(NC(=O)C4CCCCC4)cc3)nc2s1,-12.9%,-8.7%,18.1%,nt,-13.8%[12.7 µM],nt
Cc1ccccc1NC(=S)N(CCN(C)C)C(C)c1cccnc1 (centres undefined),-8.1%,-19.9%,24.3%,nt,18.4%[59 µM],12.9%
Cn1c(=O)n(C)c2cc(NC(=O)CCc3ccccc3)c(Br)cc21,-2.6%,50.1µM*,30.3%,-5.8%,nt,?
O=C(CN1CCCCCCC1)Nc1ccc(Cl)cc1Cl,51.6%,nt,89.7%,24.1%,120.8%,10.7%
CCN(CCCNC(=O)CC(C(=O)N1CCc2ccccc21)n1ccnc1)c1cccc(C)c1 (centres undefined),50.1µM*,37.3%,-34.4%,-61.7%,?,6.4%
CC1CCc2c(sc(NC(=O)c3nc4ncccn4n3)c2C#N)C1 (centres undefined),?,-24.8%,?,nt,3.16µM*,22.4µM*
Cc1ccc(CNc2nc3c(S(=O)(=O)c4ccccc4)nnn3c3ccsc23)cc1,-6.2%,-18.4%,35.5%,nt,-0.7%[59 µM],nt
Cc1ccc(C2C(=O)N(C3CCCCCC3)CC(=O)N2CCC2=CCCCC2)cc1 (centres undefined),-4.6%,1.3%,47.6%,nt,-7.0%[59 µM],nt
O=S(=O)(c1ccccc1S(=O)(=O)N1CCCCC1)N1CCCCC1,0.0%,2.5%,15.1%,-7.8%,5.2%,11.8%
O=C(OCCO)c1ccccc1O,nt,nt,nt,nt,24.9%[59 µM],2.2%
COc1ccc(N2CCN(C(=O)c3ccc(C(C)(C)C)cc3)CC2)cc1,56.2µM*,44.7µM*,?,nt,?,?
Cc1ccc(/C=N/Nc2ccc(Cl)nn2)cc1,-7.2%,0.3%,8.6%[57 µM],nt,8.8%[12.7 µM],2.4%
Nc1ccc2c(c1)OCCOCCOCCOCCOCCO2,-4.2%,-11.4%,49.9%,0.4%,14.1µM*,-7.8%
O=C(Nc1ccccc1N1CCCCC1)c1ccc([N+](=O)[O-])o1,?,11.2µM*,44.7µM*,-23.4%,11.2µM*,nt
O=C1NC(c2ccccc2)Nc2c1sc(=S)n2-c1ccccc1 (centres undefined),-11.3%[11.4 µM],-18.8%,-5.0%,nt,22.4µM*,31.6µM*
